Measurements: PubChem BioAssay (NCATS)
Results filed as inconclusive are left out. Entries that show only a call come without a potency. The source made the active and inactive calls. Calls come from the whole dose curve; as a rule, active = well fitted inhibition curve with a large enough effect; inconclusive = small, poorly fitted or top-dose-only effect; inactive = flat fitted curve, though single readings scatter.

target: Calcium and integrin-binding protein 1 (Homo sapiens) (UniProt Q99828); assay: Primary qHTS for Identification of Calcium Integrin Binding Protein 1 (CIB1) Competitor (AID 1508620); conditions: CIB1-GST / FITC-alphaIIb peptide fluorescence polarization; series mostly up to 114 µM;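 note: GST tagged CIB1 binding a fluorescein labelled alphaIIb integrin peptide tracer; top concentration of the series differs between compounds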
Sequence (Q99828 whole entry, looked up): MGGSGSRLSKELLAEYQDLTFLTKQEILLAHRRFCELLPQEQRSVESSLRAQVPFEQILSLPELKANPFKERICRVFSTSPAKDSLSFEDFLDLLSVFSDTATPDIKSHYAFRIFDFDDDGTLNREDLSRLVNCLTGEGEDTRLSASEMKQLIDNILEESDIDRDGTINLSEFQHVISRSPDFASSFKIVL
Summary of the method: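 CIB1-GST (1 uM final) and compound incubated 15 min at room temperature before adding FITC-alphaIIb peptide tracer (100 nM final). Competition for binding read by fluorescence polarization (ex 480, em 540) after another 15 min at room temperature.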

SMILES	Potency
Brc1ccc(-c2csc(N3CCCCC3)n2)cc1	inactive
CC(C)(C)OC(=O)Cc1nnc(-c2nc3ccccc3[nH]2)s1	inactive
COc1ccc(NS(=O)(=O)c2ccc3c(c2)CCC(=O)N3)cc1	inactive
CCOc1ccc(C(=O)Oc2ccc(-c3nc4ccccc4[nH]3)cc2)cc1[N+](=O)[O-]	inactive
COc1cccc(NC(=S)N2CCN(c3ncc(C(F)(F)F)cc3Cl)CC2)n1	inactive
CC(C)c1ccccc1-c1ncc(F)c(NCC2CCN(c3cccnc3)CC2)n1	inactive
Cc1cc2c(s1)c1cnn(Cc3ccc(C(F)(F)F)cc3)c(=O)c1n2C	inactive
O=[S+]([O-])(c1ccc2c(c1)OCCO2)N1CCN([S+](=O)([O-])c2cc(Cl)ccc2F)CC1	inactive
CSc1ccccc1-c1ccc(Nc2nc(-c3ccncc3)nc3ccccc23)cc1F	inactive
CCC(=O)C1CCCN(C(=O)CC(c2ccc3c(c2)OCO3)c2c(O)cc(OC)cc2OC)C1 (configuration not stated)	inactive
CC(=O)Nc1sc2c(c1-c1cc3ccccc3o1)CCNC2	inactive
COc1cccc(Nc2ccc(N3CCN(C(C)=O)CC3)cc2)c1OC	inactive
Cc1ccc(C)c(SC2=NS(=O)(=O)c3ccccc32)c1	inactive
CC(C)CC(OC(=O)CNC(=O)c1ccccc1)C(=O)Nc1cc(C(F)(F)F)ccc1Cl (configuration not stated)	inactive
CC(C)(C)OC(=O)NCc1nnc(C(C(=O)OCc2ccccc2)c2ccccc2)s1 (configuration not stated)	inactive
Cc1cc(NS(=O)(=O)c2ccc(NC(=O)Cc3ccc(Cl)c(Cl)c3)cc2)on1	inactive
O=C1COc2cc([S+](=O)([O-])Nc3ccc(Cl)c(Cl)c3)c(Cl)cc2N1	inactive
